Test systems include SK-MEL-2 melanoma; EKVX NSCLC; SN12C renal; UO-31 renal; TK-10 renal; ACHN renal; CAKI-1 renal; A498 renal; CCRF-CEM leukemia; MOLT-4 leukemia; RPMI-8226 leukemia; OVCAR-8 ovarian; OVCAR-5 ovarian; SK-OV-3 ovarian; IGROV1 ovarian; OVCAR-3 ovarian; NCI/ADR-RES ovarian; OVCAR-4 ovarian; HS 578T breast; SR leukemia.
Test in all cases: NCI-60 one-dose screen, 48 h (100 = growth as untreated, 0 = no growth, -100 = all killed)
What all share (settings): 10 µM unless noted

The structures appear in SMILES notation. This is part of a sample that, as a whole, favours compounds with a hit. Of some 83,000 tested, about 20% had one in any assay.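 Cell lines were cultured in 96-well plates, exposed to a single compound concentration, and assessed for percent growth 48 hours later.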 Unmarked numbers belong to inactive results. Calls of active or inactive are those of the source. Rule for the calls: active = growth percent below 10; inactive = the rest.

Regarding `C=C1C(=O)O[C@H]2[C@H]1CC/C(Cn1cc(CNCCc3c[nH]c4ccccc34)nn1)=C\CC[C@@]1(C)O[C@@H]21`, the growth with SK-MEL-2 melanoma was 61.4%; in the test on EKVX NSCLC, 97.2%; with SN12C renal it was 95%; in the test on UO-31 renal it was 80.7%; in the test with TK-10 renal, 94.9%; in the test with ACHN renal, 87.4%. Moreover, the growth in the test with CAKI-1 renal is 91.3%; in the test with A498 renal, 103%; with CCRF-CEM leukemia it was 16.4%; in the test on MOLT-4 leukemia, 77.6%; in the test with RPMI-8226 leukemia, 76.5%; in the test on OVCAR-8 ovarian, 92.5%. Besides, the growth with OVCAR-5 ovarian was 88.8%; in the test on SK-OV-3 ovarian it was 80.9%; in the test with IGROV1 ovarian it was 68.8%; in the test on OVCAR-3 ovarian, 69.4%; in the test on NCI/ADR-RES ovarian, 99.9%.
Turning to `COc1ccc(/C(C)=C(\c2ccc(Cl)cc2)c2ccc(OCCN3CCCC3)cc2)cc1F`, the growth in the test with SK-MEL-2 melanoma is 59.9%; in the test with EKVX NSCLC, 47%; with SN12C renal it was 51.6%; in the test with UO-31 renal it was 28.9%; with TK-10 renal, 62%; with ACHN renal it was 50.9%. For the same molecule, the growth is 22% in the test on CAKI-1 renal; 68% with A498 renal; 31.2% with CCRF-CEM leukemia; -5.27% (active) with MOLT-4 leukemia; 48.7% in the test on OVCAR-8 ovarian; 46.6% in the test with OVCAR-5 ovarian. For the same molecule, the growth with OVCAR-4 ovarian is 32.3%; in the test with SK-OV-3 ovarian, 58.6%; in the test on IGROV1 ovarian, 38.1%; with OVCAR-3 ovarian it was 35.2%; in the test with HS 578T breast, 30%; in the test with NCI/ADR-RES ovarian it was 51.6%.
For the molecule `O=C(NCOC(O)C(Cl)(Cl)Cl)NCOC(O)C(Cl)(Cl)Cl` (centres undefined), the growth in the test on SK-MEL-2 melanoma was 89.7%; with EKVX NSCLC it was 107%; in the test with SN12C renal it was 97.8%; with UO-31 renal, 78.4%; in the test on TK-10 renal it was 100%; in the test on ACHN renal, 92.8%. Also, the growth with CAKI-1 renal was 95.9%; in the test on A498 renal, 77.1%; in the test with CCRF-CEM leukemia it was 105%; in the test on SR leukemia, 109%; with RPMI-8226 leukemia, 105%; in the test with OVCAR-8 ovarian it was 104%. The growth with OVCAR-5 ovarian was 89.7%; in the test with OVCAR-4 ovarian, 108%; in the test on SK-OV-3 ovarian, 90%; in the test on IGROV1 ovarian, 99.1%; in the test with OVCAR-3 ovarian, 116%; in the test with HS 578T breast, 108%. In addition, the growth in the test on NCI/ADR-RES ovarian was 103%.
Turning to `CCCc1nc2ccccn2c1Nc1ccc(C(=O)NO)cc1`, the growth in the test on SK-MEL-2 melanoma is 92.1%; in the test on EKVX NSCLC, 100%; in the test with SN12C renal, 86.5%; in the test on UO-31 renal, 83.3%; in the test on TK-10 renal, 94.7%; in the test with ACHN renal, 91.8%. The growth was 88.8% in the test with CAKI-1 renal; 87.3% in the test with A498 renal; 74.2% with CCRF-CEM leukemia; 76.3% in the test on RPMI-8226 leukemia; 78% in the test with OVCAR-8 ovarian; 93.7% with OVCAR-5 ovarian. In addition, the growth is 91.1% with OVCAR-4 ovarian; 80.9% in the test on SK-OV-3 ovarian; 111% in the test with IGROV1 ovarian; 99.1% with OVCAR-3 ovarian; 94.6% with HS 578T breast; 84.6% with NCI/ADR-RES ovarian.
For `Clc1cnc(Nc2ccc(OCCN3CCCC3)cc2)nc1NCc1ccco1`, the growth is -10.3% (active) with SK-MEL-2 melanoma; 25.2% in the test on EKVX NSCLC; 5.92% (active) in the test on SN12C renal; -3.47% (active) with UO-31 renal; 9.62% (active) with TK-10 renal; -10.2% (active) in the test on ACHN renal. In addition, the growth in the test on CAKI-1 renal is 10%; with A498 renal, 17.6%; in the test on CCRF-CEM leukemia, 7.04% (active); in the test on RPMI-8226 leukemia it was 6.95% (active); with OVCAR-8 ovarian, 20.2%; in the test on OVCAR-5 ovarian it was 8.69% (active). The growth in the test with SK-OV-3 ovarian is 57.8%; in the test with IGROV1 ovarian, 15.7%; in the test on OVCAR-3 ovarian, 28.8%; in the test on HS 578T breast, 31.4%; with NCI/ADR-RES ovarian it was 18.5%.
With `CCCCCCCCc1cc[n+](CC(=O)c2ccc(Br)cc2)cc1`, the growth was 0.325% (active) in the test on SK-MEL-2 melanoma; 35.7% in the test with EKVX NSCLC; 8.54% (active) with SN12C renal; 38.2% in the test on UO-31 renal; -67.5% (active) with TK-10 renal; 9.78% (active) with ACHN renal. Further, the growth was 41.4% in the test with CAKI-1 renal; 88.8% with A498 renal; 0.476% (active) with CCRF-CEM leukemia; -9.98% (active) in the test with RPMI-8226 leukemia; -65.8% (active) in the test with OVCAR-8 ovarian; 51.9% in the test on OVCAR-5 ovarian. In addition, the growth with OVCAR-4 ovarian is 18.8%; in the test with SK-OV-3 ovarian, 22%; in the test on IGROV1 ovarian, 1.68% (active); in the test with OVCAR-3 ovarian, -44.1% (active); with HS 578T breast, -29.2% (active); in the test with NCI/ADR-RES ovarian, 93.3%.
For `Clc1ccc2c(NCCCN3CCN(c4nc(-n5ccnc5)nc5ccccc45)CC3)ccnc2c1`, the growth was 97.7% in the test on SK-MEL-2 melanoma; 86% in the test with EKVX NSCLC; 84.1% with SN12C renal; 43.5% in the test with UO-31 renal; 122% with TK-10 renal; 110% in the test on ACHN renal. The growth in the test on CAKI-1 renal is 86.3%; in the test on A498 renal it was 85.1%; in the test on CCRF-CEM leukemia, 6.59% (active); in the test with RPMI-8226 leukemia it was -48.6% (active); in the test on OVCAR-8 ovarian, 84.2%; in the test with OVCAR-5 ovarian, 120%. In addition, the growth in the test on OVCAR-4 ovarian is 64.9%; with SK-OV-3 ovarian it was 109%; in the test on IGROV1 ovarian it was 86.5%; in the test on OVCAR-3 ovarian it was 90.5%; in the test with HS 578T breast, 85.5%; in the test on NCI/ADR-RES ovarian, 90.7%.
Take `CCOC(=O)c1c2c(c(C)n1C)-c1nn(Cc3ccc(OC)cc3)cc1CC2`: the growth in the test with SK-MEL-2 melanoma is 111%; in the test with EKVX NSCLC, 79.6%; in the test with SN12C renal it was 92.5%; in the test with UO-31 renal, 91.3%; in the test on TK-10 renal, 206%; in the test on ACHN renal, 91.9%. The growth in the test with CAKI-1 renal is 85.2%; with A498 renal, 98.7%; in the test on CCRF-CEM leukemia, 82.9%; in the test with SR leukemia, 71.2%; in the test with RPMI-8226 leukemia, 77.8%; with OVCAR-8 ovarian, 100%. Further, the growth in the test on OVCAR-4 ovarian is 71.2%; in the test on SK-OV-3 ovarian, 109%; in the test with IGROV1 ovarian, 111%; in the test with OVCAR-3 ovarian it was 108%.
Turning to `COC(=O)c1ccc2oc(NC(=O)c3ccc(N4CCOCC4)c([N+](=O)[O-])c3)nc2c1`, the growth was 99.5% with SK-MEL-2 melanoma; 96.6% in the test on EKVX NSCLC; 87.3% in the test with SN12C renal; 75.4% in the test with UO-31 renal; 115% with TK-10 renal; 94.1% with ACHN renal. In addition, the growth with CAKI-1 renal is 85.9%; with A498 renal, 98.5%; with CCRF-CEM leukemia it was 90.3%; with RPMI-8226 leukemia it was 93.3%; in the test on OVCAR-8 ovarian, 99%; in the test on OVCAR-5 ovarian, 92.8%. The growth was 91% in the test with OVCAR-4 ovarian; 89.8% in the test on SK-OV-3 ovarian; 99.9% in the test with IGROV1 ovarian; 107% in the test on OVCAR-3 ovarian; 96.9% with HS 578T breast; 103% in the test on NCI/ADR-RES ovarian.

The values above are taken from PubChem BioAssay (NCI).
